Counter-ions that a name gives are not always drawn.
Tested on: Drosophila S2 cl14 SmoIP sensor cells
Experiment: normalized SmoIP GFP fluorescence (untreated unstimulated = 0%, untreated Hh-stimulated = 100%); higher = more Smo activation sensor fluorescence
Conditions: compound concentration: 2 uM, 24 h
[1] = stimulation: Hh conditioned medium (+Hh)
[2] = stimulation: mock conditioned medium (-Hh)
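Note: flow cytometry read-out as median GFP intensity of gated cells, compounds added 30 min before Hh-conditioned or mock medium, mock-treated cells serving as unstimulated baseline.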

Row | SMILES | normalized SmoIP GFP fluorescence [1] | normalized SmoIP GFP fluorescence [2]
1 | Cc1ccc(NC(=O)C2(c3ccc4c(c3)OC(F)(F)O4)CC2)nc1-c1cccc(C(=O)O)c1 | 80% | 
2 | O=S(=O)(c1ccccc1)N(CC(F)(F)F)c1ccc(C(O)(C(F)(F)F)C(F)(F)F)cc1 | 104% | -1.85%
3 | CN1CCN(C(=O)c2cc3cc(Cl)ccc3[nH]2)CC1 | 101% | -2.71%
4 | CC(/C=C/C(=O)NO)=C\[C@@H](C)C(=O)c1ccc(N(C)C)cc1 [Trichostatin-A] | 276% | 77.5%
5 | CCCCOc1cc(C(=O)NCCN(CC)CC)c2ccccc2n1 [dibucaine-cinchocaine-hcl] | 113% | 0.361%
6 | COc1ccc2cc(CCC(C)=O)ccc2c1 [nabumetone] | 103% | -2.2%
7 | O=C(c1ccc(F)cc1)N1CCC[C@H](c2nc(-c3ccc(F)cc3)no2)C1 | 156% | -7.78%
8 | CS(=O)(=O)CCNCc1ccc(-c2ccc3ncnc(Nc4ccc(OCc5cccc(F)c5)c(Cl)c4)c3c2)o1 [Lapatinib-Ditosylate] | 253% | 9%
9 | c1cc(-c2cnn3cc(-c4ccc(N5CCNCC5)cc4)cnc23)c2cccnc2c1 | 120% | 2.12%
10 | COc1ccc(COc2cc3oc(=O)c4cc(C(C)O)ccc4c3cc2OC)cc1 (configuration not stated) [Palomid-529-P529] | 134% | -15.8%
11 | CC(C)(C)c1cc(C(C)(C)C)c(NC(=O)c2c[nH]c3ccccc3c2=O)cc1O | -31.6% | 7.39%
12 | CC(C)C1CCC(C(=O)N[C@H](Cc2ccccc2)C(=O)O)CC1 (some centres not stated) [Nateglinide(Starlix)] | 110% | -4.71%
13 | Cc1cc(C2CCCCC2)n(O)c(=O)c1 [ciclopirox-ethanolamine] | 101% | -0.264%
14 | O=C(NC[C@H](O)CO)c1ccncc1Nc1ccc(I)cc1F | 182% | 46.7%
15 | Cn1cc(-c2ccc3nnc(Sc4ccc5ncccc5c4)n3n2)cn1 | 96.1% | -1.88%
16 | CCOC(=O)[C@H](CCc1ccccc1)N[C@@H](C)C(=O)N1Cc2ccccc2C[C@H]1C(=O)O [quinapril-hydrochloride-accupril] | 125% | 2.95%
17 | O=C(NC(NC(=S)Nc1ccc(F)c([N+](=O)[O-])c1)C(Cl)(Cl)Cl)C(c1ccccc1)c1ccccc1 (configuration not stated) | 108% | 0.815%
18 | CCOc1cc2ncc(C#N)c(Nc3ccc(OCc4ccccn4)c(Cl)c3)c2cc1NC(=O)/C=C/CN(C)C [Neratinib(HKI-272)] | 105% | -15.6%
19 | O=C(C=Cc1ccccc1)NC(NC(=S)Nc1ccc(Cl)cc1)C(Cl)(Cl)Cl (configuration not stated) | 88.1% | -1.13%
20 | CN1CCC(=C2c3ccccc3CCc3cccnc32)CC1 [azatadine-dimaleate] | 114% | 4.79%
21 | Cc1cc(C#N)cc(C)c1Oc1nc(Nc2ccc(C#N)cc2)nc(N)c1Br [etravirine-tmc125] | 93.3% | -0.264%
22 | O=C(Oc1cc(S(=O)(=O)c2ccccc2)ccc1[N+](=O)[O-])c1ccc(Cl)cc1 | 146% | 7.6%
23 | O=C(Nc1ccc(S(=O)(=O)Nc2ccccc2Cl)c(Cl)c1)c1ccccn1 | 131% | 3.4%

Row | SMILES | normalized SmoIP GFP fluorescence [1] | normalized SmoIP GFP fluorescence [2]
24 | O=C(NCc1ccc(Oc2ccccc2)cc1)c1nc(-c2cc(Br)c(O)c(Br)c2)no1 [iowh032] | 117% | 20%
25 | O=C(Cc1ccc(-c2ccc(OCCN3CCOCC3)cc2)cn1)NCc1ccccc1 | 108% | 23.9%
26 | CNCCc1ccccn1 [betahistine-dihydrochloride] | 98.3% | -3.05%
27 | NC(=O)c1ccc(N(C(N)=O)c2c(F)cccc2F)nc1-c1ccc(F)cc1F | 103% | -3.5%
28 | C[C@H](Cc1cc2c(c(C(N)=O)c1)N(CCCO)CC2)NCCOc1ccccc1OCC(F)(F)F [Silodosin(Rapaflo)] | 83.5% | -7.81%
29 | O=C(NC[C@H]1CN(c2ccc(N3CCOCC3=O)cc2)C(=O)O1)c1ccc(Cl)s1 [Rivaroxaban] | 103% | -1.34%
30 | O=C(COc1ccc(Cl)cc1)NC1CCC(NC(=O)COc2ccc(Cl)cc2)CC1 (stereo not drawn) [isrib-trans-isomer] | 109% | 7.06%
31 | O=C(c1cncc(Br)c1)N1CCC(N2CCCC2)CC1 | 98.8% | 1.35%
32 | Cc1cc2c(F)c(Oc3ncnn4cc(OC[C@@H](C)O)c(C)c34)ccc2[nH]1 [Brivanib] | 97.5% | 0.489%
33 | CC(C)(C#N)c1cc(Cn2cncn2)cc(C(C)(C)C#N)c1 [Anastrozole] | 109% | -2.96%
34 | CN1CC(=O)N2[C@H](c3ccc4c(c3)OCO4)c3[nH]c4ccccc4c3C[C@@H]2C1=O [Tadalafil(Cialis)] | 94.8% | -0.265%
35 | CNC(=O)Nc1ccc(-c2nc(N3CC4CCC(C3)O4)c3cnn(C4CCC5(CC4)OCCO5)c3n2)cc1 | 41.3% | -8.33%
36 | COCCOC(=O)C1=C(C)NC(C)=C(C(=O)OC/C=C/c2ccccc2)C1c1cccc([N+](=O)[O-])c1 (configuration not stated) [Cilnidipine] | 112% | 2.97%
37 | OCCn1cc(-c2cnc3nnn(Cc4ccc5ncccc5c4)c3n2)cn1 | 110% | 1.03%
38 | COc1cc([C@@H]2c3cc4c(cc3[C@@H](O[C@@H]3O[C@@H]5CO[C@@H](C)O[C@H]5[C@H](O)[C@H]3O)[C@H]3COC(=O)[C@H]23)OCO4)cc(OC)c1OP(=O)(O)O [Etopophos] | 178% | 28.7%
39 | c1ccc(-c2[nH]ncc2-c2ccnc3ccccc23)nc1 | 101% | 0.247%
40 | CC(=O)O[C@H]1CC[C@@]2(C)C(=CCC3C2CC[C@]2(C)C(c4cccnc4)=CCC32)C1 (some centres not stated) [Abiraterone-Acetate-CB7630] | 106% | -12.7%
41 | Fc1ccc(C(c2ccc(F)cc2)N2CCN(C/C=C/c3ccccc3)CC2)cc1 [flunarizine-dihydrochloride] | 134% | 6.74%
42 | Cc1cc(/C=C/C#N)cc(C)c1Nc1ccnc(Nc2ccc(C#N)cc2)n1 [rilpivirine] | 110% | -0.151%
43 | COc1cccc(Nc2c(C(N)=O)cnc3c(C)cc(S(=O)(=O)c4cccc(C(=O)N(C)C)c4)cc23)c1 | 111% | -16.1%
44 | COc1ccc(C(=O)Nc2sc3c(c2C(N)=O)CCCC3)cc1OC | 128% | -9.85%
45 | O=C(O)/C=C/c1ccc(Cn2ccnc2)cc1 [Ozagrel] | 116% | -2.46%
46 | CN(C)Cc1cccc(N/C(=C2\C(=O)Nc3cc(C(N)=O)ccc32)c2ccccc2)c1 | 103% | -1.88%

Row | SMILES | normalized SmoIP GFP fluorescence [1] | normalized SmoIP GFP fluorescence [2]
47 | c1ccc(-c2nn3c(c2-c2ccnc4cc(OCCN5CCOCC5)ccc24)CCC3)nc1 | 137% | 30.2%
48 | COc1ccc(C2=N[C@@H](c3ccc(Cl)cc3)[C@@H](c3ccc(Cl)cc3)N2C(=O)N2CCNC(=O)C2)c(OC(C)C)c1 [Nutlin-3] | 90.4% | 2.11%
49 | O=C1NC(=O)C(c2ccccc2[N+](=O)[O-])=C1Nc1ccc(O)c(Cl)c1 | 153% | -16.1%
50 | CO[C@H]1C[C@@H]2CC[C@@H](C)[C@@](O)(O2)C(=O)C(=O)N2CCCC[C@H]2C(=O)O[C@H]([C@H](C)C[C@@H]2CC[C@@H](OP(C)(C)=O)[C@H](OC)C2)CC(=O)[C@H](C)/C=C(\C)[C@@H](O)[C@@H](OC)C(=O)[C@H](C)C[C@H](C)/C=C/C=C/C=C/1C [Deforolimus] | 23.8% | -8.56%
51 | C[C@@H]1C[C@H]2[C@@H]3CCC4=CC(=O)C=C[C@]4(C)[C@@]3(F)[C@@H](O)C[C@]2(C)[C@@]1(O)C(=O)CO [Dexamethasone] | 86.8% | 5.66%
52 | CC1=C(/C=C/C(C)=C/C=C/C(C)=C\C(=O)O)C(C)(C)CCC1 [Isotretinoin] | 106% | -7.27%
53 | Nc1nccc(Oc2ccc(NC(=O)c3c[nH]cc(-c4ccc(F)cc4)c3=O)cc2F)c1Cl | 88.3% | -6.34%
54 | COc1cc(NC(=O)c2ccc(-c3ccc(Cl)cc3)o2)cc(OC)c1 | 115% | -1.97%
55 | CN(C)[C@@H](CCOc1cccc2ccccc12)c1ccccc1 [Dapoxetine-hydrochloride(Priligy)] | 115% | -13.2%
56 | Cc1ccc(Nc2nccc(N(C)c3ccc4c(C)n(C)nc4c3)n2)cc1S(N)(=O)=O [Pazopanib-Hydrochloride] | 117% | -4.53%
57 | CCn1c2ccccc2c2cc(Nc3ccnc(NCCCN4CCOCC4)n3)ccc21 [ehop-016] | 100% | -3.62%
58 | CN1CCN(C2CCN(C(=O)Nc3cc(Oc4ccc(NC(=O)C5(C(=O)Nc6ccc(F)cc6)CC5)c(F)c4)ccn3)CC2)CC1 [golvatinib-e7050] | 125% | 12.5%
59 | Cc1ccc(C(=O)Nc2ccc(CN3CCN(C)CC3)c(C(F)(F)F)c2)cc1C#Cc1cnc2cccnn12 | 128% | 11.3%
60 | NCCCCCNCC12CC3CC(CC(C3)C1)C2 [iem-1754-dihydrobromide] | 102% | -2.31%
61 | CC1(C)CC(=O)c2c(C(F)(F)F)nn(-c3ccc(C(N)=O)c(N[C@H]4CC[C@H](O)CC4)c3)c2C1 | 178% | 12.3%
62 | O=C(O)CCc1ccc(NCc2cccc(Oc3ccccc3)c2)cc1 | 105% | -2.19%
63 | COc1cc2nccc(Oc3ccc(NC(=O)NC4CC4)c(Cl)c3)c2cc1C(N)=O | 99.3% | 7.92%
64 | C1=C/COCc2cc(ccc2OCCN2CCCC2)Nc2nccc(n2)-c2cccc(c2)COC/1 [pacritinib-sb1518] | 114% | 1.72%
65 | COc1cc(F)c(C(C)C)cc1-c1ccc(C(F)(F)F)cc1CN1C(=O)O[C@H](c2cc(C(F)(F)F)cc(C(F)(F)F)c2)[C@@H]1C [anacetrapib-mk-0859] | 146% | -8.59%
66 | CN(C)CC(=O)Nc1ccc2[nH]c(=O)c3ccccc3c2c1 | 113% | -1.97%
67 | Cc1ccc(NCCCc2ccccc2)c(N)c1 | 224% | 40.1%
68 | CC(=O)N[C@@H](CS)C(=O)O [Acetylcysteine] | 111% | 1.57%
69 | COCC[n+]1c2c(n(Cc3cnccn3)c1C)C(=O)c1ccccc1C2=O | 101% | -12.7%

From the supplement of paper PMC5662767
